# Results from publication PMC7862700, “An all-to-all approach to the identification of sequence-specific readers for epigenetic DNA modifications on cytosine”.
# Assays:
# Assay in all cases: DAPPL (digital affinity profiling via proximity ligation, sequencing); 10 mM Tris-HCl pH 7.5, 50 mM NaCl, 1 mM DTT, 4% glycerol, room temperature, 30 min; GST-TFs on glutathione beads, 16-mer random dsDNA library, 0.1% formaldehyde crosslink after washing; high values mean tight binding
# [1] = target: T1, FLI1 (Homo sapiens, UniProt Q01543 1-452); conditions: protein: recombinant; tags: N-terminal GST; dsDNA, one strand shown
# T1 sequence: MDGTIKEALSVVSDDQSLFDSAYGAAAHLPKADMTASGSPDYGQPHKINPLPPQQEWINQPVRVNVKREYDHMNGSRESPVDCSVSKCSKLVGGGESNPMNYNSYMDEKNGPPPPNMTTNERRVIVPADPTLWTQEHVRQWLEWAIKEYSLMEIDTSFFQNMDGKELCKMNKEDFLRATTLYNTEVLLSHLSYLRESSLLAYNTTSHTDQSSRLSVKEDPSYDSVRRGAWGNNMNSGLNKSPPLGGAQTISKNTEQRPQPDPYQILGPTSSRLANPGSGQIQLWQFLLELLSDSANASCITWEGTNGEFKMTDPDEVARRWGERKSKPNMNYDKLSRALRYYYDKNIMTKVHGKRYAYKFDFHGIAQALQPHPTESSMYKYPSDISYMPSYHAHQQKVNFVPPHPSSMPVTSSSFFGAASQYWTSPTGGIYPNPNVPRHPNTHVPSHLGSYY
# Outline: (§1)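 Human transcription factors were made in yeast as GST fusions, captured on glutathione beads and barcoded with DNA. With a tag-only sample included, the pool was incubated with 200 nmole of a random double-stranded 16-mer DNA library in Tris/NaCl/DTT/glycerol buffer at room temperature for 30 min, then crosslinked with 0.1% formaldehyde after washing, ligated by proximity, amplified and sequenced. For binding signal, each hexamer's read frequency for a factor is divided by its frequency for the tag-only sample.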
# [2] = target: T2, ELK1 (Homo sapiens, UniProt P19419 1-428); conditions: protein: recombinant; tags: N-terminal GST; dsDNA, one strand shown
# T2 sequence: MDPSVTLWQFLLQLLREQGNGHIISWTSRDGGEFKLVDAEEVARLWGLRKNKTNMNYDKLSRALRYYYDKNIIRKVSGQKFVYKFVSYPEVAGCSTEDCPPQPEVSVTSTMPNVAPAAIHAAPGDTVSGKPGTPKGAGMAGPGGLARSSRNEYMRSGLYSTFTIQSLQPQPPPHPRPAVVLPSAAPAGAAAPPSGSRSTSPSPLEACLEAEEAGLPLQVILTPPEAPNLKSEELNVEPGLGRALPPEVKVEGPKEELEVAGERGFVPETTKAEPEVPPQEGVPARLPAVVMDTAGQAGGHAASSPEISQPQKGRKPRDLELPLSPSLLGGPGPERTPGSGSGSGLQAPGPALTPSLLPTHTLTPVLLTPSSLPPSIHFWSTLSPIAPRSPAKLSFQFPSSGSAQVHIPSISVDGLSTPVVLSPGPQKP
# Outline: as §1
# [3] = target: T3, GABPA (Homo sapiens, UniProt Q06546 1-454); conditions: protein: recombinant; tags: N-terminal GST; dsDNA, one strand shown
# T3 sequence: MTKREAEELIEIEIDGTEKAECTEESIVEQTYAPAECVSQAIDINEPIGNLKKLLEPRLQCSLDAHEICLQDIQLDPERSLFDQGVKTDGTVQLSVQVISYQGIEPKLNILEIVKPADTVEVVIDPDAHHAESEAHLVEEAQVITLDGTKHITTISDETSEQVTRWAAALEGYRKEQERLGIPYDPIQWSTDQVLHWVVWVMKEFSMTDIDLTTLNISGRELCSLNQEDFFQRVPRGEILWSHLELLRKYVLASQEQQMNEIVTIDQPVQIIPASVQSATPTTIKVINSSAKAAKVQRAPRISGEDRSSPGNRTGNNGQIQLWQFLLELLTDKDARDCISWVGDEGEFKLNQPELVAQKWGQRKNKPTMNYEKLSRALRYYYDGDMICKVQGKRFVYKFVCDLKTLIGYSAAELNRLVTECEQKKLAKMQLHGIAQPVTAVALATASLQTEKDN
# Outline: as §1
# [4] = target: T4, ERG (Homo sapiens, UniProt P11308 1-479); conditions: protein: recombinant; tags: N-terminal GST; dsDNA, one strand shown
# T4 sequence: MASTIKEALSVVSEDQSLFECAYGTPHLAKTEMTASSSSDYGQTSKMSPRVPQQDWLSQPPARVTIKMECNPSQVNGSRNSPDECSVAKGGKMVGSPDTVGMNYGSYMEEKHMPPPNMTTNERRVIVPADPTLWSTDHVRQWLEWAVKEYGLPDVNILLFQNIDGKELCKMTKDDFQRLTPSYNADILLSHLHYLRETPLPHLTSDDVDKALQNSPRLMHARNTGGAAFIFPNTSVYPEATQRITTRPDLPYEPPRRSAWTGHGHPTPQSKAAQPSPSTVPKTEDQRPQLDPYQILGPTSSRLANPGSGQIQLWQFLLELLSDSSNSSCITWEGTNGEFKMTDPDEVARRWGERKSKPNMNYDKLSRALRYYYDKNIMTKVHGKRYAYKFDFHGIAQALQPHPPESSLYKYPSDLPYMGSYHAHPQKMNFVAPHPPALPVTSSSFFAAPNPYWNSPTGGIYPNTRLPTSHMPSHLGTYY
# Outline: as §1
# [5] = target: ELF1 (Homo sapiens, UniProt P32519 1-619); conditions: protein: recombinant; tags: N-terminal GST; dsDNA, one strand shown
# Chain of ELF1 (P32519 whole entry): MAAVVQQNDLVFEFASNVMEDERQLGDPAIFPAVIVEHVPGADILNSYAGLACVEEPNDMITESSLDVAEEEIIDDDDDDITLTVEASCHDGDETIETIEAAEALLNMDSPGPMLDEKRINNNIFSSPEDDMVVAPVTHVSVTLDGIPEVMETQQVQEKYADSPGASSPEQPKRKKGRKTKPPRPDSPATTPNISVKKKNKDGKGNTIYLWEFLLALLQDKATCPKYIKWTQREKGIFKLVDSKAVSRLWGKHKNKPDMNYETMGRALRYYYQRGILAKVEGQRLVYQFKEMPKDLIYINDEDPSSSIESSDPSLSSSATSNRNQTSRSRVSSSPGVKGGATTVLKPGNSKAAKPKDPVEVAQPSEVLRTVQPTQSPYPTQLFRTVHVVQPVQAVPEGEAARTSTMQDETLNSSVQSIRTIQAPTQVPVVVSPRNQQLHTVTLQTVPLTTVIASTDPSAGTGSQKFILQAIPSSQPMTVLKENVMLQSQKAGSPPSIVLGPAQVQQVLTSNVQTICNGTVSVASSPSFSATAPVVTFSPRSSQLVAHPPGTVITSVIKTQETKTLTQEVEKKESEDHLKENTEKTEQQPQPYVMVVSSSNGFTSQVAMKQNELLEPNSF
# Outline: as §1
# [6] = target: T5, EHF (Homo sapiens, UniProt Q9NZC4 1-300); conditions: protein: recombinant; tags: N-terminal GST; dsDNA, one strand shown
# T5 sequence: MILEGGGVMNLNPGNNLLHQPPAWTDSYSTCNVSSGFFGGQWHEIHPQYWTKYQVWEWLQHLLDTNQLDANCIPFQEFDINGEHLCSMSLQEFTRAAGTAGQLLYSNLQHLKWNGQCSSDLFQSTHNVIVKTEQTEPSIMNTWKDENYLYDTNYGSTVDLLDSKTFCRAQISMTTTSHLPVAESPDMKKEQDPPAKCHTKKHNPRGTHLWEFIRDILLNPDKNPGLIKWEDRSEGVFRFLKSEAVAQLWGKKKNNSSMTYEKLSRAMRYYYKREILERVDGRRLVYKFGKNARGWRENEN
# Outline: as §1
# [7] = target: SPI1 (Homo sapiens, UniProt P17947 1-270); conditions: protein: recombinant; tags: N-terminal GST; dsDNA, one strand shown
# Outline: as §1
# [8] = target: SPIB (Homo sapiens, UniProt Q01892 1-262); conditions: protein: recombinant; tags: N-terminal GST; dsDNA, one strand shown
# Chain of SPIB (Q01892 whole entry): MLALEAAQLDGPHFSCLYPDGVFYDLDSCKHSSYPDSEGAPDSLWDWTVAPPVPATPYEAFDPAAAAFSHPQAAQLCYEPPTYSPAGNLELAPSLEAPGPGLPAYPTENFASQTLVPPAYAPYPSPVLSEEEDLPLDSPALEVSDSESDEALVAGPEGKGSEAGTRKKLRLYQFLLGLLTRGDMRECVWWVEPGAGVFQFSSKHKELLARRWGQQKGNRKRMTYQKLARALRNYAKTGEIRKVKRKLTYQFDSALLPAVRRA
# Outline: as §1
# [9] = target: T6, ELK3 (Homo sapiens, UniProt P41970 1-407); conditions: protein: recombinant; tags: N-terminal GST; dsDNA, one strand shown
# T6 sequence: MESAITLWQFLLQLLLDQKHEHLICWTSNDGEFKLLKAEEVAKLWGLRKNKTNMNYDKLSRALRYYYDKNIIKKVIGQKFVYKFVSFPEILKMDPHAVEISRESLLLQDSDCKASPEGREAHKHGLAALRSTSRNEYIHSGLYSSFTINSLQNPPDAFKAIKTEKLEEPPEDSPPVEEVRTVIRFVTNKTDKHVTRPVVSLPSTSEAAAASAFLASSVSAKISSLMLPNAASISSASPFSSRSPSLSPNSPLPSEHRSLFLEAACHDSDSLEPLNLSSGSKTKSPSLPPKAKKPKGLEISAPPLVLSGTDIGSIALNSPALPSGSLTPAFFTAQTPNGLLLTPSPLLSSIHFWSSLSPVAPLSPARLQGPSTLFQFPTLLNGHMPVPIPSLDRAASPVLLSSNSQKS
# Outline: as §1
# [10] = target: T7, FEV (Homo sapiens, UniProt Q99581 1-238); conditions: protein: recombinant; tags: N-terminal GST; dsDNA, one strand shown
# T7 sequence: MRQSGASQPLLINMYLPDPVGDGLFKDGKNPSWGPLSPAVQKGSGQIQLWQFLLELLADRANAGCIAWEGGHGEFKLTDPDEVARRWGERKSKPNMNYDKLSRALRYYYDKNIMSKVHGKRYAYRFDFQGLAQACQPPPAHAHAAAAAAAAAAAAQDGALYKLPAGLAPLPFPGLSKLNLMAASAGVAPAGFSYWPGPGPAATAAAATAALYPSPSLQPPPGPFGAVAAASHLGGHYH
# Outline: as §1
# [11] = target: ETV5 (Homo sapiens, UniProt P41161 1-510); conditions: protein: recombinant; tags: N-terminal GST; dsDNA, one strand shown
# Chain of ETV5 (P41161 whole entry): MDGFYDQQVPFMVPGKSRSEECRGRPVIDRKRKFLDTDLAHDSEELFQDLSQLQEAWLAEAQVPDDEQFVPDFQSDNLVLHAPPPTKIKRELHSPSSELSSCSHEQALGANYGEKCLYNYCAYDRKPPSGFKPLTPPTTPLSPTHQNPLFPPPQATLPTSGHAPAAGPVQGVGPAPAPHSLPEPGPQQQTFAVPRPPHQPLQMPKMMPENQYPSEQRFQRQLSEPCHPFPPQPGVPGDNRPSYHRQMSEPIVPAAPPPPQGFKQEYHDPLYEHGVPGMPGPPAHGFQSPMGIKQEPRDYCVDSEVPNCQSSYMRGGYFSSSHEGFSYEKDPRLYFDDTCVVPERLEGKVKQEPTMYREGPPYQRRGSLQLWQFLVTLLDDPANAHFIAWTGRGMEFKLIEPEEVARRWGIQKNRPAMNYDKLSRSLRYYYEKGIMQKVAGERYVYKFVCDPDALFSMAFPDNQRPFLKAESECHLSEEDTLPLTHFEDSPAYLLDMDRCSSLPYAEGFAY
# Outline: as §1
# [12] = target: HSF1 (Homo sapiens, UniProt Q00613 1-529); conditions: protein: recombinant; tags: N-terminal GST; chain copies: 3; dsDNA, one strand shown
# Chain of HSF1 (Q00613 whole entry): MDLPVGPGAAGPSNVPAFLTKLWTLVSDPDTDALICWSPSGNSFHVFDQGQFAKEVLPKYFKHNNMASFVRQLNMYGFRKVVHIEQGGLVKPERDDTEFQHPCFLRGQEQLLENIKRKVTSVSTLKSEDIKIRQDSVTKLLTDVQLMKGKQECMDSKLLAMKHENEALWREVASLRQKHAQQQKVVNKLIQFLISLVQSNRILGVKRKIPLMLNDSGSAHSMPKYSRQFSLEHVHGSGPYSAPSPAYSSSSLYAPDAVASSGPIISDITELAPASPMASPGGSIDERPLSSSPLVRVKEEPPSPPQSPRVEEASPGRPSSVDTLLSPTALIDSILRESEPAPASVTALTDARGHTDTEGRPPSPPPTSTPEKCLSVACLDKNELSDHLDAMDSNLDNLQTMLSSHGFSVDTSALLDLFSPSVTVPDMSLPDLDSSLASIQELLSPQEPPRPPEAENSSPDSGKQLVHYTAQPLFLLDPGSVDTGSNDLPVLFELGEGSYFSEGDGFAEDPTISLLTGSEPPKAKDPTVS
# Outline: as §1
# [13] = target: T8, SPIC (Homo sapiens, UniProt Q8N5J4 1-248); conditions: protein: recombinant; tags: N-terminal GST; dsDNA, one strand shown
# T8 sequence: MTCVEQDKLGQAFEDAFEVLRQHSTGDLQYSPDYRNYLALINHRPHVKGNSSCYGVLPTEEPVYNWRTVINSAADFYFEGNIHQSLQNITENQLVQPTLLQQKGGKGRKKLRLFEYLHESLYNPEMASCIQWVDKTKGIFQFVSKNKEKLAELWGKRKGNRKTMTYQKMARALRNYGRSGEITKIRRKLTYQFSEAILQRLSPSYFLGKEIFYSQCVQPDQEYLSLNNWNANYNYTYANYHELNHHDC
# Outline: as §1
# [14] = target: ELF4 (Homo sapiens, UniProt Q99607 1-663); conditions: protein: recombinant; tags: N-terminal GST; dsDNA, one strand shown
# Chain of ELF4 (Q99607 whole entry): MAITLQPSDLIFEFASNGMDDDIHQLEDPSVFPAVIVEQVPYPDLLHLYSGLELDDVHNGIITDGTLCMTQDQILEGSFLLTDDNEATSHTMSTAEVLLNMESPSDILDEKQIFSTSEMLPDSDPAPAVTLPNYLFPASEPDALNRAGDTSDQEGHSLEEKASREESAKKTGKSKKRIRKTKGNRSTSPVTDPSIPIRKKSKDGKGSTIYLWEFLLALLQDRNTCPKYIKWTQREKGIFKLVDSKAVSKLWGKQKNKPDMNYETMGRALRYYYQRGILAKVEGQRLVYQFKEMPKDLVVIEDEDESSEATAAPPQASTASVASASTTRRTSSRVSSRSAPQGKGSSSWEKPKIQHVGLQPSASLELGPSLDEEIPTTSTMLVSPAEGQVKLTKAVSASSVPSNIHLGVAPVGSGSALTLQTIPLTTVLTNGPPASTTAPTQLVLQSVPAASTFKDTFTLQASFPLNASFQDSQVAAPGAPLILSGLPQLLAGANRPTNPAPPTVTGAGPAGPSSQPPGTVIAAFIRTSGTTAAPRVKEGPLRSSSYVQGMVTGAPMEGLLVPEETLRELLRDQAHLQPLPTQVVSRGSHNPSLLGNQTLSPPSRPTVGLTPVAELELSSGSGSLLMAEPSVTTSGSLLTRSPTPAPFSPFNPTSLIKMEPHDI
# Outline: as §1
# [15] = target: T9, ELK4 (Homo sapiens, UniProt P28324-2 1-405); conditions: protein: recombinant; tags: N-terminal GST; dsDNA, one strand shown
# T9 sequence: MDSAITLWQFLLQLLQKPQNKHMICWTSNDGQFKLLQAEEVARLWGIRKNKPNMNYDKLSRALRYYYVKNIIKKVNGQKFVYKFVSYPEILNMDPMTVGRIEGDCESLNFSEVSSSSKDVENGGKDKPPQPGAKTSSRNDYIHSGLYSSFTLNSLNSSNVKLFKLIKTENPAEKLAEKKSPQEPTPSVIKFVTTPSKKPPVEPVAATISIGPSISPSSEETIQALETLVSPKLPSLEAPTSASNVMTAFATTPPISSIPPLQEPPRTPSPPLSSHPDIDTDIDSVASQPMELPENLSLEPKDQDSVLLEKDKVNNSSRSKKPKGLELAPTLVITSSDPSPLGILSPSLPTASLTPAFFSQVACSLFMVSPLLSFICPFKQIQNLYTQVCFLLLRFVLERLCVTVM
# Outline: as §1
# [16] = target: T10, ETV2 (Homo sapiens, UniProt O00321 1-342); conditions: protein: recombinant; tags: N-terminal GST; dsDNA, one strand shown
# T10 sequence: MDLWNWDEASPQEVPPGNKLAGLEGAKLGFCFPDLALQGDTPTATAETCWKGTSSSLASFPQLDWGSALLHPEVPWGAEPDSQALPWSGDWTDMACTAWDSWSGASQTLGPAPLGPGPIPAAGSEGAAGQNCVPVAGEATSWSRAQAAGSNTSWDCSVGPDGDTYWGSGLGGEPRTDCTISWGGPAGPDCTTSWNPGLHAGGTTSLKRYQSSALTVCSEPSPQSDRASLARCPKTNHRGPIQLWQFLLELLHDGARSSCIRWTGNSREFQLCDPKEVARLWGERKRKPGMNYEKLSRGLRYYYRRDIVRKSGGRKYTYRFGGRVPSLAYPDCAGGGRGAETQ
# Outline: as §1
# [17] = target: T11, ELF3 (Homo sapiens, UniProt P78545 1-371); conditions: protein: recombinant; tags: N-terminal GST; dsDNA, one strand shown
# T11 sequence: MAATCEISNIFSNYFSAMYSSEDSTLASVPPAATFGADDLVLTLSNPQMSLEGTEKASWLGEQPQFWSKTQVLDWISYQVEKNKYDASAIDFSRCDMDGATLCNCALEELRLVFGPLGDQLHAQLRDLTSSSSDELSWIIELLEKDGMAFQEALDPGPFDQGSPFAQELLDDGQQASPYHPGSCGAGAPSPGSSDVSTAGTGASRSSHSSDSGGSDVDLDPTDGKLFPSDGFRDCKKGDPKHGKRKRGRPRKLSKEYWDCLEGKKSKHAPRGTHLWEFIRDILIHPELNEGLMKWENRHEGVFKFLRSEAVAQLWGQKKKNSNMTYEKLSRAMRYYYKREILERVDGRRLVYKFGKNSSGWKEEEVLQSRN
# Outline: as §1
# [18] = target: CRX (Homo sapiens, UniProt O43186 1-299); conditions: protein: recombinant; tags: N-terminal GST; dsDNA, one strand shown
# Chain of CRX (O43186 whole entry): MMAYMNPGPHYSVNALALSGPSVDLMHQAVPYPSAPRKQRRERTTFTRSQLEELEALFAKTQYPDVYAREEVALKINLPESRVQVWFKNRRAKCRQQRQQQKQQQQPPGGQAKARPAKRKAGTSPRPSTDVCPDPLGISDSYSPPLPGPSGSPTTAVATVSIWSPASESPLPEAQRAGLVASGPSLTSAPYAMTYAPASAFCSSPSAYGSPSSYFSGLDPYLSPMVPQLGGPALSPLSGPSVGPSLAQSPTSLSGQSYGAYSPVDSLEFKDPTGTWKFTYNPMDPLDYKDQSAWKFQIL
# Outline: as §1
# [19] = target: ETV1 (Homo sapiens, UniProt P50549 1-477); conditions: protein: recombinant; tags: N-terminal GST; dsDNA, one strand shown
# Chain of ETV1 (P50549 whole entry): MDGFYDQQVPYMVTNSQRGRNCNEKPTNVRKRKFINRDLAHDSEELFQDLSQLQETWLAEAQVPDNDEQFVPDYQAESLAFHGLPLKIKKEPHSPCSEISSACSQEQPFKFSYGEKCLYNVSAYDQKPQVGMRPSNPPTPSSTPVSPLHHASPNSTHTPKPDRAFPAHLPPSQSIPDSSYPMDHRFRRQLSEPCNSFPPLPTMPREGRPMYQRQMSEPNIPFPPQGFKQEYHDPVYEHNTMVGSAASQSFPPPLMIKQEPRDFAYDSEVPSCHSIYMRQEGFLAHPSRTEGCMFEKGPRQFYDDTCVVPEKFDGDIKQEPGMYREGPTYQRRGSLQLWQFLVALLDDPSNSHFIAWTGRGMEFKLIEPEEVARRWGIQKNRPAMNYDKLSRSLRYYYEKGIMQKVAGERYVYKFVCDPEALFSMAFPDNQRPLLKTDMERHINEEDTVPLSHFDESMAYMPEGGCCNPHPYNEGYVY
# Outline: as §1
sequence,measurement,setting,value
AGAATT,binding signal,[1],"1.21 fold enrichment (6-mer frequency, TF over GST control)"
same,binding signal,[2],"1.15 fold enrichment (6-mer frequency, TF over GST control)"
same,binding signal,[3],"1.11 fold enrichment (6-mer frequency, TF over GST control)"
same,binding signal,[4],"1.17 fold enrichment (6-mer frequency, TF over GST control)"
same,binding signal,[5],"1.15 fold enrichment (6-mer frequency, TF over GST control)"
same,binding signal,[6],"1.18 fold enrichment (6-mer frequency, TF over GST control)"
same,binding signal,[7],"1.22 fold enrichment (6-mer frequency, TF over GST control)"
same,binding signal,[8],"1.16 fold enrichment (6-mer frequency, TF over GST control)"
same,binding signal,[9],"1.28 fold enrichment (6-mer frequency, TF over GST control)"
same,binding signal,[10],"1.08 fold enrichment (6-mer frequency, TF over GST control)"
same,binding signal,[11],"1.13 fold enrichment (6-mer frequency, TF over GST control)"
same,binding signal,[12],"2.2 fold enrichment (6-mer frequency, TF over GST control)"
same,binding signal,[13],"1.24 fold enrichment (6-mer frequency, TF over GST control)"
same,binding signal,[14],"1.24 fold enrichment (6-mer frequency, TF over GST control)"
same,binding signal,[15],"1.2 fold enrichment (6-mer frequency, TF over GST control)"
same,binding signal,[16],"1.06 fold enrichment (6-mer frequency, TF over GST control)"
same,binding signal,[17],"1.04 fold enrichment (6-mer frequency, TF over GST control)"
same,binding signal,[18],"1.76 fold enrichment (6-mer frequency, TF over GST control)"
same,binding signal,[19],"1.16 fold enrichment (6-mer frequency, TF over GST control)"
